Screening results as filed in PubChem BioAssay.
Rows were chosen to be rich in hits. Some 2.4% of all compounds tested hit in one or more screens of this group.
D2 ag-1: agonists of human D2 dopamine receptor (beta-arrestin). AID 624465. 360,000 compounds, 0.084% hits. activation, % (test concentration not listed). DiscoveRx PathHunter D2 beta-arrestin, luminescence, 90 min; 100% = 57 uM dopamine signal; in the data active = activation above about 40%; inconclusive = between about 15% and that limit
Target sequence (P14416 whole entry, looked up): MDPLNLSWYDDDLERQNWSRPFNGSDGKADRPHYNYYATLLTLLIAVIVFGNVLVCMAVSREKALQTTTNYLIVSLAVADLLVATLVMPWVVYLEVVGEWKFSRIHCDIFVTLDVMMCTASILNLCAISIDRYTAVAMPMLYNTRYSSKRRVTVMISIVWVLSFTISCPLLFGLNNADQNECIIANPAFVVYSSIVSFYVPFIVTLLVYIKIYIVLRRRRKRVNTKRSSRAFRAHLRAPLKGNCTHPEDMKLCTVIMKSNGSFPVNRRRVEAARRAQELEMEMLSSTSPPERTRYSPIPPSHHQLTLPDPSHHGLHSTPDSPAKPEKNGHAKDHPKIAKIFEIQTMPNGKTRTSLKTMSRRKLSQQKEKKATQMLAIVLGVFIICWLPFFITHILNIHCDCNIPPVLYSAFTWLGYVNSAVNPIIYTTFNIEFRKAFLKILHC
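DiscoveRx PathHunter D2 beta-arrestin cells (2,100/well) attached overnight, then compound-stimulated 90 min at 37 C in HBSS/10 mM HEPES/0.1% Tween-20 buffer; beta-galactosidase complementation read by luminescence after 1 h at ambient temperature. Dopamine 57 uM final (EC100) as control.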
D2 PAM-1: positively modulates the human D2 dopamine receptor allosterically | HEK293 T-REx D2, calcium flux, EC20 dopamine potentiation | potentiation, % at 10 µM | 340,000 compounds, 0.34% hits | AID 485347;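 active = potentiation over 3 SD above the plate norm, cut at about 30% in these data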
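Using a no-wash calcium dye in inducible, force-coupled HEK293 Trex cells expressing D2, we tracked fluorescence each second for 180 s after compound, then for 180 s after EC20 dopamine to detect augmented signalling.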
D2 antag: antagonizes the human D2 dopamine receptor. P14416. HEK293 TREx D2 cells, calcium flux, dopamine EC80. inhibition, % at 10 µM. 340,000 compounds, 2% hits. AID 485344; in the data active = inhibition above about 30%; inactive = below that, where a call was filed
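HEK293 T-REx D2 cells, tet-induced, calcium dye no-wash. Cpd pintool add, 180 s kinetic, then EC80 DA, 180 s kinetic. Ca flux read.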
D2 PAM-2: positive allosteric modulators of human D2 dopamine receptor; potentiation, % (no concentration beside the values); 360,000 compounds, 0.23% hits; DiscoveRx D2 beta-arrestin cells, luminescence, 90 min; 100% = 57 uM dopamine signal; in the data active = potentiation above about 50%; inconclusive = mostly about 30% to 49%
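D2 cells co-treated with compound plus 50 nM dopamine (EC20) for 90 min at 37 deg C to detect potentiation. Beta-arrestin recruitment was read as enzyme-fragment luminescence after 1 h at ambient temperature. Full response was set by 57 uM dopamine.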
D2 ag-2: D2 dopamine receptor (human) agonism; P14416; HEK293 T-REx D2 cells, calcium flux agonist mode; activation, % at 2 µM; 340,000 compounds, 0.53% hits;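 active = activation over 3 SD above normal in the single-dose calcium agonist read, cut at about 30% in these data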
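Agonism scored from kinetic calcium signal (1 read/sec, 180 s) following compound pin transfer, after a 10 s baseline. Cells: HEK293 Trex line expressing inducible D2 receptor coupled to calcium, dye-loaded after overnight culture at 30 C.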
Large screens that a line does not name were inactive.

O=C(Nc1ccc2c(c1)C(=O)OC2)c1ccc(C(F)(F)F)cc1	D2 antag 33.7
O=C(NCc1ccccc1)/C(=C\c1cccc([N+](=O)[O-])c1)NC(=O)c1ccco1	none (no result: D2 PAM-1, D2 antag, D2 ag-2)
O=C(COC(=O)CNC(=O)c1ccccc1)Nc1ccc(F)c([N+](=O)[O-])c1	D2 antag 34
COc1cc(C(=O)NC(C)c2ccc(-n3ccnc3)cc2)cc(OC)c1C (configuration not stated)	D2 PAM-1 31
COc1ccccc1N1CCN(CCCNc2c(C)c(=O)n(C)c(=O)n2C)CC1	none (no result: D2 PAM-1, D2 antag, D2 ag-2)
N/C(=N\OC(=O)c1cccc(F)c1)c1cccc([N+](=O)[O-])c1	D2 ag-1 inconclusive, D2 PAM-2 85 (no result: D2 PAM-1, D2 antag, D2 ag-2)
COc1ccc(F)cc1C(=O)C1CCCN(Cc2cnc(N3CCCC3)s2)C1 (configuration not stated)	D2 antag 66.0
CCCN=C1N(CC)C[C@@H]2[C@@H]3C(=O)N(Cc4ccccc4)C(=O)[C@@H]3[C@](Cc3ccccc3)(C(=O)OC)N12	none (no result: D2 PAM-1, D2 antag, D2 ag-2)
CCCCNC(=S)N/N=C/c1ccc(C#N)cc1	D2 antag 39
Cc1oc2cc3oc(=O)c(CC(=O)NCc4ccccc4)c(C)c3cc2c1C	none (no result: D2 ag-1, D2 antag, D2 PAM-2)
O=C(N[C@@H](Cc1ccccc1)C(=O)NC1CC1)c1ccc(Cl)cc1	none
O=C(OCc1c(Cl)cccc1Cl)c1ccccn1	D2 antag 35
O=C1CSc2ccc(S(=O)(=O)NCc3ccc(Cl)cc3)cc2N1	D2 antag 36
COc1ccc(C(=O)N2CCN(S(=O)(=O)c3ccc(Cl)cc3)CC2)cc1OC	none
CN1CCCN(Cc2nc(-c3ccc(Cl)cc3)no2)CC1	none
N#CCOC(=O)C1CCN(S(=O)(=O)c2ccc3c(c2)OCCO3)CC1	D2 PAM-1 34
Cc1cc(C)nc(OC(C(=O)O)C(OCC(C)C)(c2ccccc2)c2ccccc2)n1 (configuration not stated)	D2 PAM-2 71.5
COc1ccc(/C=C/C(=O)OCC(=O)c2ccc[nH]2)cc1	D2 antag 38
CCC(C)c1ccc(S(=O)(=O)N2CCN(CC(O)COCC3CCCO3)CC2)cc1 (configuration not stated)	D2 antag 33
CC(=O)Nc1ccc(OCC(O)Cn2c(C)nc3ccccc32)cc1 (configuration not stated)	none
O=C(CC1SC(N2CCCCC2)=NC1=O)Nc1ccc(C(=O)O)cc1 (configuration not stated)	none
CSc1ccc2c(c1)N(CCC1CCCCN1C)c1ccccc1S2 (configuration not stated)	D2 antag 98
O=C(NCC(c1ccco1)N1CCN(c2ccccc2F)CC1)C(=O)NC1CCCCC1 (configuration not stated)	none
CC(=O)c1c(C)[nH]c(C(=O)CSc2nnc(-c3ccco3)o2)c1C	none
C/C=C\C(=O)Nc1cccc(C2=NOC3(C2)C[C@@H](C(N)=O)N(C(=O)C2(C)CC2)C3)c1 (some centres not stated)	D2 antag 34
Cc1cccc(C)c1NC(=O)CN1C(=O)S/C(=C\c2cccn2-c2cccc(C(=O)O)c2)C1=O	none
CCCN1CCC2(CC1)NC(C(=O)O)Cc1c2[nH]c2ccccc12 (configuration not stated)	none
Cc1cc(NC(=O)c2ccc3c(c2)OCO3)ccc1NC(=O)c1ccco1	none
COc1ccc(C(CNC(=O)C(C)Oc2ccc(Br)cc2)N2CCCC2)cc1 (configuration not stated)	D2 antag 41
CCOc1cc(C(=O)NN2CCOCC2)cc(OCC)c1OCC	D2 antag 36.3
CNC(=O)NC(=O)CN1C(=O)NC2(CCOc3ccccc32)C1=O (configuration not stated)	D2 antag 31
C=CC[N+](C)(C)CCCNC(=O)/C=N/O	D2 antag 61.8
O=C(O)c1ccc(-c2ccc(/C=c3/sc4nc5ccccc5n4c3=O)o2)cc1Cl	D2 antag 34, D2 ag-2 48
CCOc1ccc(CCNC(=O)c2sc3nc4n(c(=O)c3c2C)CCCC4)cc1OCC	none (no result: D2 ag-1, D2 antag, D2 PAM-2)
CCCCNc1nc2ccccc2n1CC(=O)N1CCc2ccccc2C1	D2 antag 52.9
O=C(Nc1ccc(F)cc1)N1CCn2c(nc3ccccc32)C1	D2 antag 33.4
CC(C)c1ccc(NC(=O)CN2CCN(c3ccccn3)CC2)cc1	none
Cc1cnc(C(=O)Nc2ccccc2-c2nnn(CC(=O)NC3CCCC3)n2)cn1	D2 antag 30
Nc1ccc(-c2c3ccc(=O)cc-3oc3cc(O)ccc23)cc1C(=O)O	D2 ag-2 92
